Screens: PubChem, National Center for Advancing Translational Sciences (NCATS)
D2 PAM-1: D2 dopamine receptor (human) potentiation. P14416. HEK293 T-REx D2, calcium flux, EC20 dopamine potentiation. potentiation, % at 10 µM. hit rate 0.34% among 340,000;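 active means potentiation over 3 SD above the plate norm, cut at about 30% in these data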; further: 0% is about no effect
Target sequence (P14416 whole entry, looked up): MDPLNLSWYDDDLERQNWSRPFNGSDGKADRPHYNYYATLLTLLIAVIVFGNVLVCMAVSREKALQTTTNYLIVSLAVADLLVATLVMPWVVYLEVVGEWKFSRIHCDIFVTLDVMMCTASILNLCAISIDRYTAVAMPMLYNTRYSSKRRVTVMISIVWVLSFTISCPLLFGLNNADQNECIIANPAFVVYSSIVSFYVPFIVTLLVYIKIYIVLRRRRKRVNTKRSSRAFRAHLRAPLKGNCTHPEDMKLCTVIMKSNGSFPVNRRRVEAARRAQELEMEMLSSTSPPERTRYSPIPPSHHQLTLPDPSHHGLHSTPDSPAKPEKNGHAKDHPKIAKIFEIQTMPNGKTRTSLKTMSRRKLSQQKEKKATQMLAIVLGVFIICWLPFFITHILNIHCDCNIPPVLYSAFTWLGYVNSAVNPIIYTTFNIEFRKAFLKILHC
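Calcium flux readout, no-wash dye, 1 read/s. Inducible HEK293 Trex D2 line, overnight 30 C. Compound alone 180 s (agonist flags), then EC20 dopamine, another 180 s to score potentiation.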
D2 ag-1: activates the human D2 dopamine receptor; P14416; HEK293 T-REx D2 cells, calcium flux agonist mode; activation, % at 2 µM; hit rate 0.53% among 340,000;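 active means activation over 3 SD above normal in the single-dose calcium agonist read, cut at about 30% in these data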; further: 0% is about no effect
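Agonism scored from kinetic calcium signal (1 read/sec, 180 s) following compound pin transfer, after a 10 s baseline. Cells: HEK293 Trex line expressing inducible D2 receptor coupled to calcium, dye-loaded after overnight culture at 30 C.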
D2 antag: D2 dopamine receptor (human) antagonism. inhibition, % at 10 µM. HEK293 TREx D2 cells, calcium flux, dopamine EC80. P14416. hit rate 2% among 340,000. AID 485344; in the data active means inhibition above about 30%; inactive means below that, where a call was filed; further: 0% is about no effect
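Cells plated overnight at 30 C with tetracycline; no-wash calcium dye, 30–90 min RT; 10 s baseline; compound pinned; 180 s read; EC80 dopamine added; another 180 s read.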
D2 ag-2: activates the human D2 dopamine receptor; P14416; DiscoveRx PathHunter D2 beta-arrestin, luminescence, 90 min; 100% = 57 uM dopamine signal; activation, % (test concentration not listed); hit rate 0.084% among 360,000; in the data active means activation above about 40%; inconclusive means between about 15% and that limit
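Agonist mode: compounds alone added to overnight-plated D2 PathHunter cells for 90 min at 37 C, with 57 uM final dopamine (EC100) defining full response. Beta-arrestin recruitment detected by chemiluminescent reagent, read after 1 h at ambient temperature.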
D2 PAM-2: positive allosteric modulators of human D2 dopamine receptor. potentiation, % (no concentration beside the values). hit rate 0.23% among 360,000. P14416. DiscoveRx D2 beta-arrestin cells, luminescence, 90 min; 100% = 57 uM dopamine signal; in the data active means potentiation above about 50%; inconclusive means mostly about 30% to 49%
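D2 cells co-treated with compound plus 50 nM dopamine (EC20) for 90 min at 37 deg C to detect potentiation. Beta-arrestin recruitment was read as enzyme-fragment luminescence after 1 h at ambient temperature. Full response was set by 57 uM dopamine.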
D3 ag: confirmation of human D3 dopamine receptor agonists, beta-arrestin; shares compounds with D2 ag-1; DiscoveRx D3 beta-arrestin cells, luminescence, 90 min; Potency, µM (doses to about 76.9 µM), inactives show top-dose activation, actives largely listed as activators; hit rate 4% among 2,300; AID 720506;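 further: potency means the concentration at half of the fitted maximal effect; 100% = dopamine control response; nearly all actives have a fitted effect of over 70% in size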
D2 ag-3: counter-screen for D3 agonists: human D2 dopamine receptor agonism; shares compounds with D2 ag-1; DiscoveRx PathHunter D2 beta-arrestin, luminescence, 90 min; response scale: percent relative to full dopamine signal; Potency, µM (titrated, usually from 76.9 µM), for inactives: top-dose activation, hits mostly activators; hit rate 5.9% among 2,300; AID 720507; further: potency means the concentration at half of the fitted maximal effect; % of control where 0% means no effect; nearly all actives have a fitted effect of over 70% in size
An asterisk follows results filed as active; ? = inconclusive; . = not tested or not shown. A selection: hits, their analogues and other compounds. The true share with any hit is near 2.4%. Unless noted, the call rests on the fitted dose curve; in most records, active means well fitted activation curve with a large enough effect; inconclusive means small, poorly fitted or top-dose-only effect; inactive means flat fitted curve, though single readings scatter.

SMILES	D2 PAM-1	D2 ag-1	D2 antag	D2 ag-2	D2 PAM-2	D3 ag	D2 ag-3
Cc1ccc(S(=O)(=O)N(CC(=O)NCc2ccco2)C2CCCCC2)cc1	9.5	0.4	15.1	-1.2	1.7	.	.
Cc1cc(C(O)c2ncc(-c3cccc4ccccc34)[nH]2)ccc1F (stereo not drawn)	.	.	.	-4.0	-17.1	.	.
O=c1c2cccnc2[nH]c(=S)n1CCCN1CCN(c2ccccc2F)CC1	-23.1	81.5*	115.5*	?	-5.3	7.9%	?
COc1ccccc1C1CCN(Cc2cccc(C(=O)N3CCC(O)CC3)c2)CC1	-23.7	74.7*	75.5*	-0.4	-4.8	-3.7%	6.0%
Cc1ccc(SC[C@H](c2ccccc2)N2CCN(C)CCC2=O)cc1	1.4	-0.5	37.6*	-3.4	-19.5	.	.
C1=CC2CC1CC2CN1CCN(c2ccccc2)CC1 (stereo not drawn)	-27.9	75.9*	77.2*	?	?	6.8%	?
CCCCN(CC)CCCNC(=S)Nc1ccc2nc3n(c(=O)c2c1)CCCCC3	-30.5	85.8*	59.7*	9.9	-2.0	-5.7%	26.0%
Cn1c(=O)[nH]c(NCCc2ccc(O)cc2)c([N+](=O)[O-])c1=O	.	.	.	-0.4	-6.3	.	.
CC#CCC(CC#CC)c1nc2ccccc2c(=O)n1N	-8.1	-0.6	-15.2	-4.6	-3.5	-10.6%	-4.5%
Cc1cn2c(=O)c(C(=O)N3CCN(c4ccccc4F)CC3)cnc2s1	5.1	0.6	13.4	-2.2	4.7	.	.
CC(NC(=S)NC1CCC(C(C)(C)C)CC1)c1ccccc1 (stereo not drawn)	-1.4	0.7	-3.0	-1.1	-5.9	.	.
CC1CCN(CCCNC(=O)c2cn(C)c3ccc(S(=O)(=O)N(C)C4CCCCC4)cc3c2=O)CC1	11.4	-0.8	.	.	.	.	.
O=C(c1ccc(=O)[nH]c1)N1CCN(S(=O)(=O)c2ccc(Cl)cc2)CC1	3.6	0.5	5.3	1.7	-0.6	.	.
Cc1cc(N)nc(SCC(=O)N2C(C)CCCC2C)n1 (stereo not drawn)	33.9*	1.0	-23.2	0.5	-3.5	.	.
CC(=O)c1ccc(S(=O)(=O)N2CCCC(N(C)CCc3ccccn3)C2)cc1 (stereo not drawn)	-19.2	55.4*	-13.2	-4.4	-15.7	-10.6%	-1.1%
COc1ccc2nc(/N=C(\N)NC(=O)C(C)(C)C)nc(C)c2c1	-8.8	0.5	35.4*	-0.7	-33.8	-6.6%	0.6%
O=C(CCNC(=O)c1ccc(Cl)cc1)NCCCN1CCOCC1	-9.5	-0.2	-18.4	-2.9	-1.3	-5.8%	-5.5%
O=c1c2cc(NC(=S)NCCN3CCCCCC3)ccc2nc2n1CCCCC2	-17.5	0.3	9.1	-2.2	-16.1	.	.
COc1cccc(S(=O)(=O)NC2CCN(C#N)C2)c1 (stereo not drawn)	4.6	-0.3	0.5	.	.	-6.4%	-2.0%
CCCN(CC(=O)Nc1ccccc1C)C(=O)c1ccc2c(c1)OCO2	8.5	-1.6	-9.2	-1.9	-10.5	-4.3%	-2.0%
O=C1C2CCCN2C(=O)N1CCN1CCN(c2ccccc2)CC1 (stereo not drawn)	1.6	42.0*	70.8*	3.3	-23.2	-16.7%	3.5%
N#CCCN(C(=O)COC(=O)COc1ccccc1Cc1ccccc1)c1ccccc1	-8.3	0.6	7.1	-2.3	1.1	-6.4%	0.3%
COc1ccccc1CCNC(C)CCc1ccc(O)cc1 (stereo not drawn)	-17.6	41.4*	2.6	0.5	-1.7	?	6.2%
N#Cc1ccsc1NC(=O)CN1CCN(c2ccccc2)CC1	-23.8	48.5*	22.9	13.0	0.6	4.8%	18.8%
CCOC(=O)c1cccc(OCC(O)CNCCOc2ccccc2F)c1 (stereo not drawn)	-30.5	81.0*	82.6*	47.3*	3.6	15.2%	?
SMILES	D2 PAM-1	D2 ag-1	D2 antag	D2 ag-2	D2 PAM-2	D3 ag	D2 ag-3
O=C1C2CCCN2C(=O)N1CCCCN1CCN(c2cccc(Cl)c2)CC1 (stereo not drawn)	-19.1	65.8*	79.6*	1.5	-36.8	17.0%	13.4%
CC(=O)N1CCc2cc(S(=O)(=O)NCCCN3CCN(Cc4ccccc4)CC3)ccc21	-21.6	42.1*	43.8*	0.0	-14.3	-7.3%	7.0%
O=C(NC(=S)N1CCN(Cc2ccccc2)CC1)c1ccco1	-3.5	69.9*	20.0	5.1	-3.3	-1.2%	0.5%
COc1ccc(NC(=O)C2CCCN(CCCc3ccccc3)C2)cc1OCC(C)C (stereo not drawn)	-26.3	74.5*	79.7*	12.6	-47.3	-11.2%	?
COC(=O)C(N)Cc1ccc(O)c(O)c1 (stereo not drawn)	-5.4	41.3*	-3.7	8.4	25.9	26.2%	21.5%
Cc1ccc(/C=C2/NC(=O)N(Cc3ccccc3F)C2=O)s1	-3.8	6.9	20.7	-0.7	-4.0	-4.4%	-0.4%
COc1ccc(C2N(Cc3ccccc3)CCN2Cc2ccccc2)cc1[N+](=O)[O-]	-12.9	10.4	11.0	-3.2	-13.1	-10.2%	-4.6%
Cc1cc(NC(=O)Nc2ccc(F)cc2F)n(C)n1	-4.5	6.3	13.3	-3.9	-9.7	.	.
CCN(CC)S(=O)(=O)c1ccc(SCC(=O)c2c(N)n(C3CC3)c(=O)[nH]c2=O)nc1	.	.	.	1.4	2.1	.	.
CCn1cc(/C=C(\NC(=O)c2ccccc2)C(=O)NCCCN2CCOCC2)c2ccccc21	0.3	0.1	-10.1	-5.9	-14.3	.	.
Cc1ccc(NC(=O)CS(=O)CC(=O)N(CC(=O)NC2CCCC2)c2cc(C)ccc2C)cc1 (stereo not drawn)	-9.3	.	.	-1.6	-17.0	.	.
Cn1c(=O)cc(SCC(=O)NCCCN2CCN(c3ccc(F)cc3)CC2)c2ccccc21	-26.5	33.0*	90.6*	2.1	-33.7	-4.8%	9.4%
COc1ccccc1NC(=O)C1=C(C)Nc2nc(SCc3ccccc3C)nn2C1CC(C)C (stereo not drawn)	3.0	.	.	.	.	.	.
COc1ccc(CN2C(=O)C(C)N(C(=O)c3c(F)cccc3F)c3ccccc32)cc1 (stereo not drawn)	2.3	0.0	22.9	-1.2	-6.2	6.8%	-3.8%
O=C(Cc1cccc(NC(=O)C2CCN(C(=O)C3CC3)CC2)c1)Nc1cccc(C(=O)N2CCCC2)c1	4.4	0.8	2.2	1.8	9.6	-3.8%	-4.7%
CCc1ccc(CN2CCCC(CNC(=O)c3cc(OC)cc(OC)c3)C2)cc1 (stereo not drawn)	-21.3	-0.9	27.5	-5.8	-24.8	.	.
Cc1nn(C(=O)c2ccccc2F)c(C)c1S(=O)(=O)N1CCOCC1	-4.8	0.5	.	.	.	.	.
Cc1ccc(C)c(N2CCN(C(=O)Cn3nc(Cc4cccnc4)c4ccccc4c3=O)CC2)c1	4.7	-0.7	.	.	.	.	.
O=S(=O)(c1cccc(C(F)(F)F)c1)n1c(/C=C/c2ccccc2)nc2ccccc21	-13.8	0.7	.	.	.	.	.
